# Measured values published in PMC11006913.
# Residue numbers refer to the chain shown, from its start.
# Tests used:
# Experiment in all cases: PBM; 200 nM protein, PBS
# Conditions in all cases: dsDNA, one strand shown
# HOXB4 [1] = biological target: HOXB4 (Homo sapiens, UniProt P17483 148-234)
# HOXB4 [2] = biological target: HOXB4 (Homo sapiens, UniProt P17483 148-234, V174I)
# PAX4 [3] = biological target: T1, PAX4 (Homo sapiens, UniProt O43316 9-242, R200K)
# T1 sequence: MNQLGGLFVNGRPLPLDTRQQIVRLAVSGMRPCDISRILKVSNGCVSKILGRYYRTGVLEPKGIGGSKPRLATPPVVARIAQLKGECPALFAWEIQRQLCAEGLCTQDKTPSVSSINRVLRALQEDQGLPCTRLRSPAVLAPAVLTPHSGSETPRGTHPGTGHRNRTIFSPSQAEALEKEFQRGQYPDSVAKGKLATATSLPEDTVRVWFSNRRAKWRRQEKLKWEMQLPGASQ
# PAX4 [4] = biological target: T2, PAX4 (Homo sapiens, UniProt O43316 9-242)
# T2 sequence: T1 sequence with K192R
# PAX4 [5] = biological target: T3, PAX4 (Homo sapiens, UniProt O43316 9-242, R200Q)
# T3 sequence: T1 sequence with K192Q
# PAX4 [6] = biological target: T4, PAX4 (Homo sapiens, UniProt O43316 9-242, F177V)
# T4 sequence: T1 sequence with F169V, K192R
# PAX4 [7] = biological target: T5, PAX4 (Homo sapiens, UniProt O43316 9-242, F177Y)
# T5 sequence: T1 sequence with F169Y, K192R
# PAX4 [8] = biological target: T6, PAX4 (Homo sapiens, UniProt O43316 9-242, R227W)
# T6 sequence: T1 sequence with K192R, R219W
# HOXA2 [9] = biological target: HOXA2 (Homo sapiens, UniProt O43364 129-215, R185T)
# Chain of HOXA2 (Homo sapiens, UniProt O43364 129-215, R185T) (O43364 129-215 R185T): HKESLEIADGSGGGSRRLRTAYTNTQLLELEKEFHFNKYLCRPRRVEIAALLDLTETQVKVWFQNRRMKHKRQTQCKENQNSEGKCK
# HOXD13 [10] = biological target: HOXD13 (Homo sapiens, UniProt P35453 263-343, T313R)
# Chain of HOXD13 (Homo sapiens, UniProt P35453 263-343, T313R) (P35453 263-343 T313R): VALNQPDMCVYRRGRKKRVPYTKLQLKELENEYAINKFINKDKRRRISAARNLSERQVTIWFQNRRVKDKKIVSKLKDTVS
# HOXA2 [11] = biological target: HOXA2 (Homo sapiens, UniProt O43364 129-215, R185K)
# Chain of HOXA2 (Homo sapiens, UniProt O43364 129-215, R185K) (O43364 129-215 R185K): as the sequence (O43364 129-215 R185T) above, with T57K counted along it
# HOXD13 [12] = biological target: HOXD13 (Homo sapiens, UniProt P35453 263-343)
# Chain of HOXD13 (Homo sapiens, UniProt P35453 263-343) (P35453 263-343): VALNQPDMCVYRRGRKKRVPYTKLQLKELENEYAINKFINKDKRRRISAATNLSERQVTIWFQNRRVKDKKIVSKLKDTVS
# HOXD13 [13] = biological target: HOXD13 (Homo sapiens, UniProt P35453 263-343, T313A)
# Chain of HOXD13 (Homo sapiens, UniProt P35453 263-343, T313A) (P35453 263-343 T313A): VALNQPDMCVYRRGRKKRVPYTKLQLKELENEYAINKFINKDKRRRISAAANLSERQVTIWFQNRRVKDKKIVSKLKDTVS
# HOXA2 [14] = biological target: HOXA2 (Homo sapiens, UniProt O43364 129-215, Y150S)
# Chain of HOXA2 (Homo sapiens, UniProt O43364 129-215, Y150S) (O43364 129-215 Y150S): as the sequence (O43364 129-215 R185T) above, with Y22S, T57R counted along it
# HOXA2 [15] = biological target: HOXA2 (Homo sapiens, UniProt O43364 129-215)
# Chain of HOXA2 (Homo sapiens, UniProt O43364 129-215) (O43364 129-215): as the sequence (O43364 129-215 R185T) above, with T57R counted along it
# PRRX1 [16] = biological target: PRRX1 (Homo sapiens, UniProt P54821 80-166, F113S)
# Chain of PRRX1 (Homo sapiens, UniProt P54821 80-166, F113S) (P54821 80-166 F113S): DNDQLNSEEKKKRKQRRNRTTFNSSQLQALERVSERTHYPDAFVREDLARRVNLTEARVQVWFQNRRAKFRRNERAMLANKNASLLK
# PROP1 [17] = biological target: PROP1 (Homo sapiens, UniProt O75360 56-141)
# Chain of PROP1 (Homo sapiens, UniProt O75360 56-141) (O75360 56-141): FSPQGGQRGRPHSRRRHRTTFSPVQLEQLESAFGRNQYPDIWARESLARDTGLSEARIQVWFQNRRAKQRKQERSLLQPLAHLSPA
# PROP1 [18] = biological target: PROP1 (Homo sapiens, UniProt O75360 56-141, R99H)
# Chain of PROP1 (Homo sapiens, UniProt O75360 56-141, R99H) (O75360 56-141 R99H): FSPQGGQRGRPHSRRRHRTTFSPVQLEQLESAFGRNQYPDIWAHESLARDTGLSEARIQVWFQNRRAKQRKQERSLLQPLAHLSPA
# PROP1 [19] = biological target: PROP1 (Homo sapiens, UniProt O75360 56-141, F88S)
# Chain of PROP1 (Homo sapiens, UniProt O75360 56-141, F88S) (O75360 56-141 F88S): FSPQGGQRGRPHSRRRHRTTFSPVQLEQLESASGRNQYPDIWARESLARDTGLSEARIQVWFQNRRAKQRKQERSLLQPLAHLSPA
# PRRX1 [20] = biological target: PRRX1 (Homo sapiens, UniProt P54821 80-166)
# Chain of PRRX1 (Homo sapiens, UniProt P54821 80-166) (P54821 80-166): as the sequence (P54821 80-166 F113S) above, with S34F counted along it
# NKX2-6 [21] = biological target: T7, NKX2-6 (Homo sapiens, UniProt A6NCS4 118-204)
# T7 sequence: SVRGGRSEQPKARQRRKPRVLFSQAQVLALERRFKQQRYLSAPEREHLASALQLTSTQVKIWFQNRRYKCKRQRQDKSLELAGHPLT
# NKX2-6 [22] = biological target: T8, NKX2-6 (Homo sapiens, UniProt A6NCS4 118-204, F151L)
# T8 sequence: T7 sequence with F34L
# ALX4 [23] = biological target: ALX4 (Homo sapiens, UniProt Q9H161 200-286)
# Chain of ALX4 (Homo sapiens, UniProt Q9H161 200-286) (Q9H161 200-286): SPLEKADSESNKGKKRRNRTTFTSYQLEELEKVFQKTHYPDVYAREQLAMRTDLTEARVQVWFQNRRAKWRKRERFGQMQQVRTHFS
# ALX4 [24] = biological target: ALX4 (Homo sapiens, UniProt Q9H161 200-286, Q225E)
# Chain of ALX4 (Homo sapiens, UniProt Q9H161 200-286, Q225E) (Q9H161 200-286 Q225E): as the sequence (Q9H161 200-286) above, with Q26E counted along it
# VAX1 [25] = biological target: VAX1 (Homo sapiens, UniProt Q5SQQ9 86-172)
# Chain of VAX1 (Homo sapiens, UniProt Q5SQQ9 86-172) (Q5SQQ9 86-172): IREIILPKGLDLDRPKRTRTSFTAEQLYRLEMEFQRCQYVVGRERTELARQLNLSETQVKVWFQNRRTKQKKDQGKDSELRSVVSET
# VAX1 [26] = biological target: VAX1 (Homo sapiens, UniProt Q5SQQ9 86-172, T142I)
# Chain of VAX1 (Homo sapiens, UniProt Q5SQQ9 86-172, T142I) (Q5SQQ9 86-172 T142I): as the sequence (Q5SQQ9 86-172) above, with T57I counted along it
# VAX1 [27] = biological target: VAX1 (Homo sapiens, UniProt Q5SQQ9 86-172, K157R)
# Chain of VAX1 (Homo sapiens, UniProt Q5SQQ9 86-172, K157R) (Q5SQQ9 86-172 K157R): as the sequence (Q5SQQ9 86-172) above, with K72R counted along it
# HOXC10 [28] = biological target: HOXC10 (Homo sapiens, UniProt Q9NYD6 254-340)
# Chain of HOXC10 (Homo sapiens, UniProt Q9NYD6 254-340) (Q9NYD6 254-340): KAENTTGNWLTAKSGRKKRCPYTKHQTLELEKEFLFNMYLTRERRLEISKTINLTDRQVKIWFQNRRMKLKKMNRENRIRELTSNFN
# NKX2-6 [29] = biological target: T9, NKX2-6 (Homo sapiens, UniProt A6NCS4 118-204, R150C)
# T9 sequence: T7 sequence with R33C
# MSX2 [30] = biological target: MSX2 (Homo sapiens, UniProt P35548 130-214, R199I)
# Chain of MSX2 (Homo sapiens, UniProt P35548 130-214, R199I) (P35548 130-214 R199I): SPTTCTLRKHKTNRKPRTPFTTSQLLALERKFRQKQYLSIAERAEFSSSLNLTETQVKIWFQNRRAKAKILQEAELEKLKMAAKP
# ALX3 [31] = biological target: ALX3 (Homo sapiens, UniProt O95076 139-225, N203Q)
# Chain of ALX3 (Homo sapiens, UniProt O95076 139-225, N203Q) (O95076 139-225 N203Q): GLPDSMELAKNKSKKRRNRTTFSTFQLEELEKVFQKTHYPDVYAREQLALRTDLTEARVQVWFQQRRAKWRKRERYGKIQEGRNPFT
# HOXC10 [32] = biological target: HOXC10 (Homo sapiens, UniProt Q9NYD6 254-340, K271E)
# Chain of HOXC10 (Homo sapiens, UniProt Q9NYD6 254-340, K271E) (Q9NYD6 254-340 K271E): as the sequence (Q9NYD6 254-340) above, with K18E counted along it
# MSX2 [33] = biological target: MSX2 (Homo sapiens, UniProt P35548 130-214)
# Chain of MSX2 (Homo sapiens, UniProt P35548 130-214) (P35548 130-214): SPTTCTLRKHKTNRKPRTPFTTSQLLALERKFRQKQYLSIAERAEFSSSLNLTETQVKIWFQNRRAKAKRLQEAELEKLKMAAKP
# ALX3 [34] = biological target: ALX3 (Homo sapiens, UniProt O95076 139-225)
# Chain of ALX3 (Homo sapiens, UniProt O95076 139-225) (O95076 139-225): as the sequence (O95076 139-225 N203Q) above, with Q65N counted along it
# ALX3 [35] = biological target: ALX3 (Homo sapiens, UniProt O95076 139-225, L168Q)
# Chain of ALX3 (Homo sapiens, UniProt O95076 139-225, L168Q) (O95076 139-225 L168Q): as the sequence (O95076 139-225 N203Q) above, with L30Q, Q65N counted along it
# ALX3 [36] = biological target: ALX3 (Homo sapiens, UniProt O95076 139-225, L168V)
# Chain of ALX3 (Homo sapiens, UniProt O95076 139-225, L168V) (O95076 139-225 L168V): as the sequence (O95076 139-225 N203Q) above, with L30V, Q65N counted along it
# MSX2 [37] = biological target: MSX2 (Homo sapiens, UniProt P35548 130-214, F161Y)
# Chain of MSX2 (Homo sapiens, UniProt P35548 130-214, F161Y) (P35548 130-214 F161Y): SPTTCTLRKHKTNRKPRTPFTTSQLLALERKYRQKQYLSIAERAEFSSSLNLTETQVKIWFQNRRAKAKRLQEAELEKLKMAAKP
# ALX3 [38] = biological target: ALX3 (Homo sapiens, UniProt O95076 139-225, N203S)
# Chain of ALX3 (Homo sapiens, UniProt O95076 139-225, N203S) (O95076 139-225 N203S): as the sequence (O95076 139-225 N203Q) above, with Q65S counted along it
# Chain of HOXB4 (Homo sapiens, UniProt P17483 148-234, V174I) (P17483 148-234 V174I): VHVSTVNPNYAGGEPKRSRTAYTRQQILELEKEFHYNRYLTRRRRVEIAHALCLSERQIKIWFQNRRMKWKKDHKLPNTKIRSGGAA
# Chain of HOXB4 (Homo sapiens, UniProt P17483 148-234) (P17483 148-234): as the sequence (P17483 148-234 V174I) above, with I27V counted along it
sequence,measurement,setting,value
GAATAATC,binding signal,HOXB4 [1],"11.1 upbm affinity estimate (log intensity, higher = more binding, comparable within an allelic series)"
same,binding signal,HOXB4 [2],"11.3 upbm affinity estimate (log intensity, higher = more binding, comparable within an allelic series)"
ACGTGGCG,binding signal,HOXB4 [1],"7.5 upbm affinity estimate (log intensity, higher = more binding, comparable within an allelic series)"
same,binding signal,HOXB4 [2],"7.6 upbm affinity estimate (log intensity, higher = more binding, comparable within an allelic series)"
AGACCAGC,binding signal,HOXB4 [1],"7.43 upbm affinity estimate (log intensity, higher = more binding, comparable within an allelic series)"
same,binding signal,PAX4 [3],"9.14 upbm affinity estimate (log intensity, higher = more binding, comparable within an allelic series)"
same,binding signal,PAX4 [4],"9.21 upbm affinity estimate (log intensity, higher = more binding, comparable within an allelic series)"
same,binding signal,HOXB4 [2],"7.5 upbm affinity estimate (log intensity, higher = more binding, comparable within an allelic series)"
same,binding signal,PAX4 [5],"9.31 upbm affinity estimate (log intensity, higher = more binding, comparable within an allelic series)"
same,binding signal,PAX4 [6],"9.23 upbm affinity estimate (log intensity, higher = more binding, comparable within an allelic series)"
same,binding signal,PAX4 [7],"9.22 upbm affinity estimate (log intensity, higher = more binding, comparable within an allelic series)"
same,binding signal,PAX4 [8],"9.29 upbm affinity estimate (log intensity, higher = more binding, comparable within an allelic series)"
TGGCATAA,binding signal,HOXB4 [1],"10 upbm affinity estimate (log intensity, higher = more binding, comparable within an allelic series)"
same,binding signal,HOXB4 [2],"9.76 upbm affinity estimate (log intensity, higher = more binding, comparable within an allelic series)"
CGGGGGGA,binding signal,HOXB4 [1],"7.79 upbm affinity estimate (log intensity, higher = more binding, comparable within an allelic series)"
same,binding signal,HOXA2 [9],"7.04 upbm affinity estimate (log intensity, higher = more binding, comparable within an allelic series)"
same,binding signal,HOXB4 [2],"7.87 upbm affinity estimate (log intensity, higher = more binding, comparable within an allelic series)"
same,binding signal,HOXD13 [10],"8.99 upbm affinity estimate (log intensity, higher = more binding, comparable within an allelic series)"
same,binding signal,HOXA2 [11],"10.1 upbm affinity estimate (log intensity, higher = more binding, comparable within an allelic series)"
same,binding signal,HOXD13 [12],"9.17 upbm affinity estimate (log intensity, higher = more binding, comparable within an allelic series)"
same,binding signal,HOXD13 [13],"9.29 upbm affinity estimate (log intensity, higher = more binding, comparable within an allelic series)"
same,binding signal,HOXA2 [14],"10.3 upbm affinity estimate (log intensity, higher = more binding, comparable within an allelic series)"
same,binding signal,HOXA2 [15],"7.09 upbm affinity estimate (log intensity, higher = more binding, comparable within an allelic series)"
CCAACGGA,binding signal,HOXB4 [1],"7.78 upbm affinity estimate (log intensity, higher = more binding, comparable within an allelic series)"
same,binding signal,PRRX1 [16],"9.38 upbm affinity estimate (log intensity, higher = more binding, comparable within an allelic series)"
same,binding signal,HOXB4 [2],"7.67 upbm affinity estimate (log intensity, higher = more binding, comparable within an allelic series)"
same,binding signal,PROP1 [17],"6.62 upbm affinity estimate (log intensity, higher = more binding, comparable within an allelic series)"
same,binding signal,PROP1 [18],"6.69 upbm affinity estimate (log intensity, higher = more binding, comparable within an allelic series)"
same,binding signal,PROP1 [19],"6.66 upbm affinity estimate (log intensity, higher = more binding, comparable within an allelic series)"
same,binding signal,PRRX1 [20],"9.16 upbm affinity estimate (log intensity, higher = more binding, comparable within an allelic series)"
CAGGCACG,binding signal,HOXB4 [1],"7.26 upbm affinity estimate (log intensity, higher = more binding, comparable within an allelic series)"
same,binding signal,PRRX1 [16],"9.38 upbm affinity estimate (log intensity, higher = more binding, comparable within an allelic series)"
same,binding signal,HOXB4 [2],"7.43 upbm affinity estimate (log intensity, higher = more binding, comparable within an allelic series)"
same,binding signal,NKX2-6 [21],"9.31 upbm affinity estimate (log intensity, higher = more binding, comparable within an allelic series)"
same,binding signal,NKX2-6 [22],"9.26 upbm affinity estimate (log intensity, higher = more binding, comparable within an allelic series)"
same,binding signal,PRRX1 [20],"9.24 upbm affinity estimate (log intensity, higher = more binding, comparable within an allelic series)"
CTGGAGCC,binding signal,HOXB4 [1],"7.25 upbm affinity estimate (log intensity, higher = more binding, comparable within an allelic series)"
same,binding signal,ALX4 [23],"7.69 upbm affinity estimate (log intensity, higher = more binding, comparable within an allelic series)"
same,binding signal,ALX4 [24],"8.02 upbm affinity estimate (log intensity, higher = more binding, comparable within an allelic series)"
same,binding signal,HOXB4 [2],"7.29 upbm affinity estimate (log intensity, higher = more binding, comparable within an allelic series)"
same,binding signal,VAX1 [25],"6.85 upbm affinity estimate (log intensity, higher = more binding, comparable within an allelic series)"
same,binding signal,VAX1 [26],"6.94 upbm affinity estimate (log intensity, higher = more binding, comparable within an allelic series)"
same,binding signal,VAX1 [27],"6.67 upbm affinity estimate (log intensity, higher = more binding, comparable within an allelic series)"
GAGCCGGC,binding signal,HOXB4 [1],"7.56 upbm affinity estimate (log intensity, higher = more binding, comparable within an allelic series)"
same,binding signal,HOXC10 [28],"10 upbm affinity estimate (log intensity, higher = more binding, comparable within an allelic series)"
same,binding signal,HOXB4 [2],"7.62 upbm affinity estimate (log intensity, higher = more binding, comparable within an allelic series)"
same,binding signal,NKX2-6 [29],"9.46 upbm affinity estimate (log intensity, higher = more binding, comparable within an allelic series)"
same,binding signal,MSX2 [30],"9.47 upbm affinity estimate (log intensity, higher = more binding, comparable within an allelic series)"
same,binding signal,ALX3 [31],"7.82 upbm affinity estimate (log intensity, higher = more binding, comparable within an allelic series)"
same,binding signal,HOXC10 [32],"9.91 upbm affinity estimate (log intensity, higher = more binding, comparable within an allelic series)"
same,binding signal,MSX2 [33],"9.45 upbm affinity estimate (log intensity, higher = more binding, comparable within an allelic series)"
same,binding signal,ALX3 [34],"7.87 upbm affinity estimate (log intensity, higher = more binding, comparable within an allelic series)"
same,binding signal,ALX3 [35],"7.74 upbm affinity estimate (log intensity, higher = more binding, comparable within an allelic series)"
same,binding signal,ALX3 [36],"7.7 upbm affinity estimate (log intensity, higher = more binding, comparable within an allelic series)"
same,binding signal,MSX2 [37],"9.45 upbm affinity estimate (log intensity, higher = more binding, comparable within an allelic series)"
same,binding signal,ALX3 [38],"7.79 upbm affinity estimate (log intensity, higher = more binding, comparable within an allelic series)"
